Screening data as filed in PubChem BioAssay.
KCNQ2 block – blocks the rat KCNQ2 potassium channel; O88943; CHO-K1 KCNQ2, FluxOR thallium flux, 20 min; hits give low values; B-score at 10 µM; 1.1% of 310,000 active; AID 2156;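 active means fluorescence ratio B-score at most minus 3 library SDs, with starting brightness B-score within 2 library SDs, cut at about -5.5 in these data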
KCNQ2 pot – enhances the rat KCNQ2 potassium channel; O88943; CHO-K1 KCNQ2, FluxOR thallium flux fluorescence; hits give high values; B-score at 10 µM; 0.54% of 310,000 active; AID 2239;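 active means fluorescence ratio B-score at least 3 SD of library B-scores, with initial fluorescence B-score within 3 of them, cut at about 5.3 in these data; same plate scores as AID 2156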;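 further: B-score of peak minus minimum over baseline fluorescence ratio after K+ and Tl+ stimulus; positive B-score means potentiation of KCNQ2 with more thallium influx and brighter signal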
Kir21 confirm – confirmation of mouse Kir2.1 potassium channel inhibitors. Kir2.1-expressing cells, FluxOR thallium flux fluorescence; hits give low values. AID 2032. shares compounds with KCNQ2 pot. Tl flux remaining, % of negative control (hits give low values), % at 10 µM. 41% of 2,300 active;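 active means Primary-screen hit whose thallium flux fell at least 3 control SD below untreated wells in both duplicates, with normal baseline fluorescence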;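 further: 0% = blank wells without stimulus and 100% = stimulated no-compound controls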
HEK293 ctr – counter-screen for Kir2.1 inhibitors: effect in parental HEK293 cells. shares compounds with KCNQ2 pot. FluxOR thallium flux fluorescence; 0% = unstimulated blank wells. FluxOR signal as % of negative control (100 = no effect), % at 10 µM. 19% of 2,300 active. AID 2105;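 active means dye signal at least 3 control SD above or below untreated wells in both duplicates, raw fluorescence within 3, either direction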;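 further: percent is based on the flux ratio of peak minus minimum fluorescence over baseline F0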
CHO-K1 Tl ctr – parental CHO-K1 activity in KCNQ2 potentiator counter-screen; shares compounds with KCNQ2 pot; parental CHO-K1 cells, FluxOR thallium flux fluorescence; zero = vehicle mean+3SD, 100% = vehicle-minus-blank window; activity increase over 3SD of controls, % at 10 µM; 43% of 1,200 active; AID 2282;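 active means signal rise of at least 3 SD above the untreated control mean, in both duplicate wells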;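 further: counter screen of KCNQ2 potentiator hits so any rise reflects channel-independent effects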
KCNQ1 pot spec – selectivity of KCNQ2 potentiators: effect on human KCNQ1; shares compounds with KCNQ2 pot; CHO KCNQ1 stable, FluxOR thallium flux fluorescence; beyond 3SD, as % of vehicle-control signal; activation over 3SD threshold, % at 10 µM; 28% of 1,200 active; AID 2283;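 active means fluorescence ratio rise of at least 3 SD of vehicle wells above their mean, in both replicate wells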;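 further: 0% = vehicle mean plus 3 SD and 100% = vehicle minus unstimulated blank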
KCNQ2 pot confirm – rat KCNQ2 channel potentiator confirmation. shares compounds with KCNQ2 pot. CHO-KCNQ2 cells, FluxOR thallium flux fluorescence. potentiation, less the hit threshold, % at 10 µM. 68% of 1,200 active. AID 2287;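 active means fluorescence ratio rising 3 SD or more over the vehicle control mean in both replicates, plus primary screen hit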;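 further: peak minus minimum thallium fluorescence divided by baseline after K/Tl stimulus; 0% = vehicle mean plus 3 SD and 100% = vehicle minus unstimulated blank difference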
Kir2-1 sel – tests whether KCNQ2 potentiators also affect mouse Kir2.1; shares compounds with KCNQ2 pot; HEK293 Kir2.1, FluxOR thallium flux fluorescence; activity over 3SD threshold, % at 10 µM; 2% of 1,200 active;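 active means fluorescence ratio rise of at least 3 SD above the vehicle-control mean, seen in both replicates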;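 further: 0% = vehicle mean plus 3 SD and 100% = vehicle minus no-stimulus blank window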
KCNQ2 W236L pot – rat KCNQ2 W236L mutant potentiation by KCNQ2 potentiators. shares compounds with KCNQ2 pot. CHO KCNQ2-W236L, automated patch clamp current. current increase over 3SD of negative controls (%), hits give high values, % at 25 µM. 10% of 940 active. AID 2558;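 active means current increase at least 3 SD of the untreated controls above them in both duplicate recordings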
Target sequence (O88943 whole entry W236L, looked up): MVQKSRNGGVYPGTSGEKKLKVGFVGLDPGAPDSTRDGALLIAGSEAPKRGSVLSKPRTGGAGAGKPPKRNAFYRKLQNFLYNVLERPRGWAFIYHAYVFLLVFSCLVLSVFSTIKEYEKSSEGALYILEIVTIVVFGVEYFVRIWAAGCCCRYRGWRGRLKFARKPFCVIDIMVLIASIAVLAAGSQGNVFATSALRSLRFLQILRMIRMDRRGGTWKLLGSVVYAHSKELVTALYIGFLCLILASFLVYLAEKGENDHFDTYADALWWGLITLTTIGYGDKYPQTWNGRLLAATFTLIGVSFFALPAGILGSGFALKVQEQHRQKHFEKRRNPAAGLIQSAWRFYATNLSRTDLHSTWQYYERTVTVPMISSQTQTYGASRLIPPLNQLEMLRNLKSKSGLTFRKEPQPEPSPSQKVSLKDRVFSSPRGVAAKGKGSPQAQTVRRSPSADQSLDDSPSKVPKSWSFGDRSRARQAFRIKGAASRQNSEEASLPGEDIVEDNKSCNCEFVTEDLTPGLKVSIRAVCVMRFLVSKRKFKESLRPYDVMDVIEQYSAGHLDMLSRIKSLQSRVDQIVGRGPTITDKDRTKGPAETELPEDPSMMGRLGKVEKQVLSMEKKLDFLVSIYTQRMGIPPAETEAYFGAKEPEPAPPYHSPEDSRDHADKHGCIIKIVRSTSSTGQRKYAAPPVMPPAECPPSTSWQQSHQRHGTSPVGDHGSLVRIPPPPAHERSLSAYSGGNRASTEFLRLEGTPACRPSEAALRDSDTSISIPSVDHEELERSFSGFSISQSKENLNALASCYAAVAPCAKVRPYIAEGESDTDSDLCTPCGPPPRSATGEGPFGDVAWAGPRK
Active calls of the source: *; i = inactive; x = not tested or not shown. Only some compounds are listed: those with a hit (about 1.6% of all), similar ones and a draw of the others.

SMILES | KCNQ2 block | KCNQ2 pot | Kir21 confirm | HEK293 ctr | others
Cn1c(O)c(N=Nc2ccccc2)c2ccccc21 | i | 0.09 | x | x
C=CCn1c(COc2ccc(F)cc2)nnc1SCC(=O)NC1CCS(=O)(=O)C1 (centres undefined) | i | 0.57 | x | x
COc1ccc(-c2c[n+](CC(=O)OC3CC(C)CCC3C(C)C)c3n2CCC3)cc1 (centres undefined) | i | 0.47 | x | x
Cn1cnnc1SCCC(=O)Nc1ccc(Cl)cc1 | i | 0.87 | x | x
NC1=NC[C@H](Cc2ccc(O)cc2)N1CCCCC1CCCCC1 | i | 0.01 | x | x
CC(C)C1Cc2c(sc3[nH]c(=S)n(Cc4ccccc4)c(=O)c23)CO1 (centres undefined) | i | 7.33* | i | 396.5%* | CHO-K1 Tl ctr=18.7*;KCNQ1 pot spec=-9.4;KCNQ2 pot confirm=52.2*;Kir2-1 sel=-13.3;KCNQ2 W236L pot=i
N#C/C(=N\Nc1ccc(F)cc1)C(=O)C1CC1 | i | 2.03 | x | x
CCC(C(=O)NCCCN(CC)Cc1ccccc1)n1nc(C)c2sc3ccccc3c2c1=O (centres undefined) | i | x | 47.0%* | 64.5%*
CSc1nnc(NC(=O)c2nc(S(=O)(=O)Cc3ccccc3F)ncc2Cl)s1 | i | 10.1* | x | x | CHO-K1 Tl ctr=-16.5;KCNQ1 pot spec=-13.1;KCNQ2 pot confirm=50.0*;Kir2-1 sel=-53.6;KCNQ2 W236L pot=17.9%*
COc1ccc(OC)c(S(=O)(=O)Nc2cc3c(cc2N2CCCC2)n(C)c(=O)c(=O)n3C)c1 | i | x | x | x
CCOC(=O)c1c(NC(=O)COc2cccc3c2CCN(C)C3=O)sc2c1CCC2 | i | x | x | x
O=C(Nc1ccc(Oc2ccc3ccccc3c2)cc1)c1ccco1 | i | 11.4* | i | i | CHO-K1 Tl ctr=10.0*;KCNQ1 pot spec=10.1*;KCNQ2 pot confirm=28.0*;Kir2-1 sel=-16.8;KCNQ2 W236L pot=7.7%*
O=C(O)C1C2CCC(C2)C1C(=O)NCCc1ccccc1 (centres undefined) | i | 0.01 | x | x
CCOC(=O)CN1C(=O)C(Sc2n[nH]c(-c3ccccc3)n2)CCc2ccccc21 (centres undefined) | i | x | x | x
CCN(CC)CC(C)(C)COC(=O)c1oc2ccccc2c1C | i | 0.02 | x | x
CCOC(=O)C1CCN(Cc2c(O)ccc3ccccc23)CC1 | i | 0.29 | 70.5%* | i
c1ccc(-c2ccc(OCCCNC3CCCC3)cc2)cc1 | i | x | 42.5%* | i
CCN1CCN(S(=O)(=O)c2ccc(OC)c(NC(=O)c3ccccc3F)c2)CC1 | i | 1.47 | x | x
CC(=O)N1CC(=O)N=C1SCC(=O)Nc1nc(C)c(-c2ccccc2)s1 | i | x | x | x
O=C(COc1ccc([N+](=O)[O-])cc1)NCc1ccncc1 | i | 1.28 | x | x
CC(CCc1ccccc1)NCc1cccc2ccccc12 (centres undefined) | i | x | 19.0%* | i
CSc1nc(C(C)C)ccc1CNC(=O)CC(C)c1ccccc1 (centres undefined) | i | 29.6* | i | i | CHO-K1 Tl ctr=-11.1;KCNQ1 pot spec=35.3*;KCNQ2 pot confirm=111.6*;Kir2-1 sel=-26.9;KCNQ2 W236L pot=i
Cc1ccc(Cc2c[nH]c(=S)s2)cc1 | i | 7.87* | i | 386.0%* | CHO-K1 Tl ctr=-3.3;KCNQ1 pot spec=-10.1;KCNQ2 pot confirm=62.6*;Kir2-1 sel=-17.5;KCNQ2 W236L pot=i
O=C(Cc1ccccc1)N/N=C/c1cc(Br)cc(Cl)c1O | i | 6.06* | i | i | CHO-K1 Tl ctr=4.8*;KCNQ1 pot spec=-19.9;KCNQ2 pot confirm=19.9*;Kir2-1 sel=-33.7;KCNQ2 W236L pot=24.8%*
COc1ccccc1OCCNS(=O)(=O)c1ccc2oc3ccccc3c2c1 | i | x | x | x
Cc1ccccc1-n1nc2c(c1NC(=O)c1ccc3c(c1)OCO3)CS(=O)(=O)C2 | i | x | x | x
O=C(O)Cc1sc(NC2CCCCC2)nc1-c1ccc(Cl)cc1 | i | x | x | x
CC(=O)[C@@]1(O)CC[C@H]2[C@@H]3CCC4=CC(=O)CC[C@]4(C)[C@H]3CC[C@@]21C | i | 0.03 | x | x
